Active and inactive are the calls of the source. Calls follow the shape of the full dose curve.
Experiment: qHTS drug screen for cell cycle checkpoint inhibitors in PARPi-resistant BRCA-mutant ovarian cancer cell lines. (AID 1963452)
Conditions: PEO1/OlaR viability, CellTiter-Glo luminescence, 96 h, stronger effect = lower value
How it was run: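 PEO1, PEO4 and PEO1/OlaR ovarian cancer cells, 600 per well, exposed 96 h at 37C to a dilution series. Viability read by CellTiter-Glo luminescence, normalized to DMSO and empty wells; activity summarized as Z-AUC.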

[1] = measured here: PEO1 parental Z-AUC

Structure (SMILES) | Z-AUC | Z-AUC [1] | Z-AUC (measured here: PEO4 Z-AUC)
CN(CC(=O)N(Cc1ccc(C2CCCCC2)cc1)c1ccc(C(=O)O)c(O)c1)S(=O)(=O)c1c(F)c(F)c(F)c(F)c1F | 0.87 (inactive) | 0.115 | 0.274
CCc1nc(-c2cccc(C)c2)c(-c2ccnc(NC(=O)c3ccccc3)c2)s1 | -0.209 (inactive) | 0.57 | 0.812
O=C(O)CCCCCC(=O)NN=C1CCCC1 | 1.41 (inactive) | 1.02 | 1.15
NC(=NCCCCCCN=C(N)N=C(N)Nc1ccc(Cl)cc1)N=C(N)Nc1ccc(Cl)cc1 | 0.994 (inactive) | 0.0732 | -0.00855
Nc1nc(=O)n([C@H]2C[C@H](O)[C@@H](CO)O2)cc1F | -1.47 (inactive) | -1.19 | -0.999
CCNC(=O)c1cc2c(-c3cc(OCCN4CCCC4)c(Cl)cc3Cl)nc(N)nc2s1 | -0.792 (inactive) | -0.714 | -0.886
COc1cc(O)c2c(c1)C1OC1C[C@H](O)[C@H](O)C(=O)C=CC[C@H](C)OC2=O (stereo not given in full) | 0.145 (inactive) | -0.101 | -0.574
C[C@@H]1C(=O)O[C@H]2CC34[C@H]5C[C@@H](C(C)(C)C)C36[C@H](OC(=O)[C@@H]6O)O[C@@]4(C(=O)O5)[C@]21O (stereo not given in full) | 0.793 (inactive) | 0.5 | 0.284
Cn1cc(C2=C(c3c4n(c5ccccc35)CCC(CN)C4)C(=O)NC2=O)c2ccccc21 (stereo not given) | 0.936 (inactive) | 1.25 | 1.18
Cn1c(Nc2ccc(C(F)(F)F)cc2)nc2cc(Oc3ccnc(-c4ncc(C(F)(F)F)[nH]4)c3)ccc21 | -0.152 (inactive) | -0.11 | -1.19
